# Data taken from PubChem BioAssay AID1645850 (National Center for Advancing Translational Sciences (NCATS), 2021).
# Records with an inconclusive call do not appear. Unmarked numbers belong to inactive results. Calls come from the whole dose curve; as a rule, active = well fitted curve in the direction sought with a large enough effect in the repeat runs; inconclusive = weak or mixed curves, or another doubt; inactive = no such curve, though single readings can be large or run the other way.
# Assay: Comparison of Janus kinase inhibitors to block the type I interferon pathway in human skeletal muscle cells: CTG Counterscreen
# Conditions: human skeletal muscle cells viability, CellTiter-Glo ATP luminescence; series mostly up to 45.9 µM; activity change, negative = cytotoxicity: at the top concentration
# Text: Assay Submitter (PI): Travis B. Kinder Ph.D.
# National Center for Advancing Translational Sciences (NCATS)
# The family of Janus kinases (JAK1, JAK2, JAK3, TYK2) mediate signal transduction from cytokine receptors through phosphorylation and activation of intracellular signaling pathways and transcription factors. Small molecule antagonists of JAKs (jakinibs) have been developed with varying selectivity for the use in malignancies and immune regulation. […] We have assayed a library of 48 jakinibs for their ability to inhibit the JAK1/TYK2-dependent type I interferon (IFN) - major histocompatibility complex (MHC) class I pathway in human skeletal muscle cells genome-engineered to fuse a pro-luminescent HiBiT peptide to endogenous MHC class I.
# The assay utilized CRISPR/Cas9 genome-engineered immortalized human myoblasts, C25cl48, where a pro-luminescent reporter HiBit was fused to the C-terminus of endogenous MHC class I allele HLA-B*08:01 (HLA-B HiBit myoblasts) (Kinder et al., 2020). HiBit is an 11 amino acid fragment of NanoLuc luminescent reporter (Promega Corporation), and when complexed to the larger LgBit fragment, the reconstituted enzyme produces light in the presence of furimazine substrate. Briefly, HLA-B HiBit myoblasts were plated into 1536-well plates, treated with 4.0 ng/ml human IFN-beta and 48 jakinibs in an 11-point, 1:3 titration with a high final concentration of 46 uM. After 24 hrs of treatment, cells were assayed by CellTiter-Glo Luminescent Cell Viability Assay (Promega) and luminescence measured by a ViewLux 1430 Ultra HTS (Perkin Elmer).
# 1. Kinder TB, Dranchak PK, Inglese J. High-Throughput Screening to Identify Inhibitors of the Type I Interferon-Major Histocompatibility Complex Class I Pathway in Skeletal Muscle. ACS Chem Biol. 2020 Jul 17;15(7):1974-1986. doi: 10.1021/acschembio.0c00343
# PROTOCOL TABLE (as described by Inglese et al., 2007)
# SEQUENCE No. (e.g., 1, 2, 3, etc.); PARAMETER (e.g., Cells, Incubation, Reagent, etc.); VALUE; DESCRIPTION
# 1a; Cells; 5 uL; Seed 250 cells/well with a Multidrop Combi (Thermo Scientific) into two Greiner 1536 well white/solid bottom, high base, TC plates (789173-F) in 5 ul/well of growth medium (GM) without dexamethasone into columns 1+2
# 1b; Cells; 5 uL; Seed 250 cells/well with a Multidrop Combi (Thermo Scientific) into two Greiner 1536 well white/solid bottom, high base, TC plates (789173-F) in 5 ul/well of GM without dexamethasone + 4 ng/ml IFN-beta into columns 3 - 48. Add metal lids with gas-exchange holes.
# 2; Incubate; 30 min; Incubate at 37C, 5% CO2, 95% RH
# 3; Compounds; 23 nl; Transfer DMSO control and library compounds in DMSO with Pin Tool (Wako)
# 4; Incubate; 24 hrs; Incubate at 37C, 5% CO2, 95% RH
# 5; Dispense; 2.5 ul; Add CellTiter Glo lytic reagent with a BioRAPTR FRD (Beckman Coulter)
# 6; Incubate; 10 min; Incubate in the dark at ambient temperature for lysis
# 7; Detector; 5 sec; Measure luminescence with ViewLux 1430 Ultra HTS (Perkin Elmer). Settings: Exposure = 2 sec, Gain = High, Speed = Slow, Binning = 2X
# NOTES (numbers refer to sequence above)
# 1; HLA-B HiBit myoblasts cultured in GM - 4:1 ratio DMEM Glutamax (Thermo Fisher, 10566) : M199 (Thermo Fisher, 11150), 10% FBS (Hyclone Standard), 1% Pen/Strep, 50 ug/ml fetuin, 10 ng/ml hEGF, 1 ng/ml bhFGF, 10 ug/ml insulin, 0.4 ug/ml dexamethasone (supplements from Promocell, C-39360). […] Recombinant human IFN-beta (Peprotech, 300-02BC) was reconstituted in water, diluted in GM, and aliquots stored at -80C until day of use.
# 3; Control plate contained DMSO in columns 1 and 4, digitonin (Sigma, D141) cytotoxicity control in DMSO at 20 mM in column 2, and ruxolitinib (Selleckchem, S1378) inhibitor control in DMSO 16-point, 1:2 titration, high concentration = 17 mM in column 3. Digitonin and ruxolitinib stocks were reconstituted at 20 and 50 mM in DMSO and aliquots stored at -20C. […]
row,Compound,"activity change, negative = cytotoxicity [%]"
1,CCn1c(C(=O)N(C2CC2)C2CC2)cc2c3c(ncn3C)c(Nc3cc(C)n(C)n3)nc21,-17.3
2,NC(=O)c1cnc2[nH]ccc2c1NC1C2CC3C[C@H]1CC(O)(C3)C2 (some centres not stated),1.18
3,[2H]C([2H])([2H])NC(=O)c1nnc(NC(=O)C2CC2)cc1Nc1cccc(-c2ncn(C)n2)c1OC,-10.7
4,C=CC(=O)Nc1ccc(F)c(-c2ncnc3[nH]cc(C(=O)OCC)c23)c1,3.28
5,CN1CCN(c2cccc(Nc3nc4c(-c5ccc(S(C)(=O)=O)cc5)cccn4n3)c2)CC1,-4.5
6,CCS(=O)(=O)N1CCN(c2ccc(Nc3ncc(C(N)=O)c(NC4CC4)n3)cc2)CC1,1.99
7,O=C(Nc1ccnc(NC(=O)C2CC2)c1)c1c(Cl)cccc1Cl,8.25
8,C[C@@H]1CCN(C(=O)CC#N)C[C@@H]1N(C)c1ncnc2[nH]ccc12,3.19
9,Cc1cc(Nc2cc(CN3CCOCC3)c3nc(C)c(Cc4ccc(Cl)cc4F)n3n2)n[nH]1,-19
10,N#CC[C@H](C1CCCC1)n1cc(-c2ncnc3[nH]ccc23)cn1,8.46
11,CCS(=O)(=O)N1CC(CC#N)(n2cc(-c3ncnc4[nH]ccc34)cn2)C1,1.82
12,O=C(Nc1ccc(-c2ccnc(Nc3ccc(N4CCOCC4)cc3)n2)cc1)[C@@H]1CCCN1,12.2
13,CCCS(=O)(=O)NC1CC(N(C)c2ncnc3[nH]ccc23)C1 (configuration not stated),5.82
14,CC(C)(O)C(=O)N1CCN(c2ccc(C(F)(F)F)c(C3=C(c4c[nH]c5ccccc45)C(=O)NC3=O)c2)CC1,-7.18
15,CNS(=O)(=O)CC1CCC(N(C)c2ncnc3[nH]ccc23)CC1 (configuration not stated),15
16,CC(C)(C)c1nc2c3cc[nH]c(=O)c3c3cc(F)ccc3c2[nH]1,-11.6
17,COc1cc2ncnc(Nc3ccc(O)cc3)c2cc1OC,-2.03
18,N#CCNC(=O)c1ccc(-c2ccnc(Nc3ccc(N4CCOCC4)cc3)n2)cc1,-19.9
19,CC(C)(C)NS(=O)(=O)c1ccc(-c2ccc3[nH]nc(N)c3c2)cc1,15.9
20,N#C/C(=C\c1ccc(O)c(O)c1)C(=O)NCc1ccccc1,1.73
21,Cc1oncc1C(=O)Nc1ccc(C(F)(F)F)cc1,-6.1
22,CC[C@@H]1CN(C(=O)NCC(F)(F)F)C[C@@H]1c1cnc2cnc3[nH]ccc3n12,-28.6
23,CN(C)c1ccc(Nc2nc(N)n(C(=O)c3c(F)cccc3F)n2)cc1,-10.4
24,CC1(C)CN(C(=O)c2ccc(-c3cccc4nc(NC(=O)C5CC5)nn34)cc2)C1,7.08
25,CC(C)(C)NC(=O)Nc1cccc(Nc2ncc(F)c(NC(C)(C)CO)n2)c1,6.2
26,Cn1cc(Nc2nccc(N3C[C@H]4CC[C@@H](C3)N4C(=O)[C@@H]3CC3(F)F)n2)cn1,-24.6
27,CC[C@@](C)(Nc1ccnc(-c2c[nH]c3ncccc23)n1)C(=O)NCC(F)(F)F,5.31
